Assay outcomes: PubChem, Bradner/Qi Labs at DFCI
CBX7 AlphaScr: CBX7 chromodomain binding inhibitors, primary screen, biochemical, AlphaScreen. actives 1.1% (n = 66,000). AlphaScreen His6-CBX7 / biotin-H3K27me3 peptide binding; hits give low values. normalised signal (fraction of DMSO) (concentration not given with the values). Chromobox protein homolog 7 (Homo sapiens), O95931; in the data active means normalised signal below about 0.5
Target sequence (O95931 whole entry, looked up): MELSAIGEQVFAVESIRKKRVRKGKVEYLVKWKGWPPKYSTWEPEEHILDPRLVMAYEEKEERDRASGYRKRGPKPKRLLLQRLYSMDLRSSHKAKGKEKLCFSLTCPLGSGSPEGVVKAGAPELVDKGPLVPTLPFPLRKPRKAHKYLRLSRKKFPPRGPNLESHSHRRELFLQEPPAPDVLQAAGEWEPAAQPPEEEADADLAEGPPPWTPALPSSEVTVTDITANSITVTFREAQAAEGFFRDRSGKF
An asterisk follows results filed as active. The sample as a whole holds a higher share of hits than the screen did.

CSCC[C@@H](C(=O)Nc1cccc(F)c1)N1Cc2ccccc2C1=O was read as CBX7 AlphaScr 0.488*.
CCOC(=O)c1cnc2ccc(OCC)cc2c1N1CCN(c2ccccc2F)CC1 was read as CBX7 AlphaScr 0.167*.
`COCc1nnc(NC(=O)c2ccc(S(=O)(=O)N(CCC#N)CCC#N)cc2)o1` gave CBX7 AlphaScr 0.0627*.
For CCCCC(=O)Nc1ncc2c(n1)CC(C)(C)CC2=O the results were CBX7 AlphaScr 1.17.
`O=C(Nc1ccc(S(=O)(=O)Nc2nccs2)cc1)c1ccccc1Br` gave CBX7 AlphaScr 1.04.
For COc1ccc(Nc2cc(C(=O)NCCCOC(C)C)c3ccccc3n2)cc1 the results were CBX7 AlphaScr 0.829.
Screening COc1ccc(-c2nc(N3CCC(C)CC3)[nH]c(=O)c2C#N)cc1 returned CBX7 AlphaScr 0.846.
Oc1ccc(Br)cc1/C=C/c1ccc2ccccc2n1 was read as CBX7 AlphaScr 0.873.
For Cc1[nH]c2ccc(Br)cc2c1CCNS(=O)(=O)c1ccc(C(C)(C)C)cc1 the results were CBX7 AlphaScr 0.739.
Screening COc1ccc(NC(=O)C2c3ccccc3C(=O)N3CCc4ccccc4C23)cc1Cl (stereo not given) returned CBX7 AlphaScr 1.01.
Screening COc1ccc(-c2csc(NC(=O)c3cccc(Oc4ccccc4)c3)n2)c(OC)c1 returned CBX7 AlphaScr 0.915.
CCCc1cc(-c2onc(C)c2-c2ccc3c(c2)OCCCO3)c(O)cc1OC was read as CBX7 AlphaScr 0.681.
`Cc1nc2c(C(=O)NCc3ccc4c(c3)OCO4)cnn2c(C)c1Cc1c(F)cccc1Cl` gave CBX7 AlphaScr 0.979.
For CCOc1ccccc1C1CC(=O)C2=C(C1)Nc1ccccc1N(C(C)=O)C2c1ccc(OC)cc1 (stereo not given) the results were CBX7 AlphaScr 1.04.
Screening Cc1cccc(OCCn2c(NC(=O)c3ccccc3Cl)nc3ccccc32)c1 returned CBX7 AlphaScr 0.34*.
O=C(c1ccc2c(c1)N(Cc1ccccc1)CCS2)N1CCCCCC1 was read as CBX7 AlphaScr 0.459*.
Screening c1cc2c(cc1Nc1nc3nonc3nc1Nc1ccc3c(c1)OCO3)OCO2 returned CBX7 AlphaScr 0.37*.
For Fc1ccc(-c2cc(-c3ccccc3)nc3ncnn23)cc1 the results were CBX7 AlphaScr 1.04.
COc1cccc(-n2ccnc2SCC(=O)Nc2ccc(OC)cc2OC)c1 was read as CBX7 AlphaScr 0.965.
For N#Cc1nc(COc2ccc(F)cc2)oc1N1CCCCC1 the results were CBX7 AlphaScr 0.418*.
For Nc1ccccc1-c1nc2cc(F)ccc2[nH]c1=O the results were CBX7 AlphaScr 1.01.
CCSc1nnc(-c2ccc3[nH]c(C)c(C)c3c2)n1-c1ccccc1 was read as CBX7 AlphaScr 0.936.
For CCN1CCN(c2oc(-c3ccccc3)nc2C#N)CC1 the results were CBX7 AlphaScr 0.972.
`NC(=O)c1oc2ccccc2c1NC(=O)c1ccc(S(=O)(=O)N2CCCc3ccccc32)cc1` gave CBX7 AlphaScr 0.791.
Cc1ccc(-n2nc3c(c2NC(=O)C2CCCC2)CSC3)cc1 was read as CBX7 AlphaScr 1.05.
Screening CCc1nnc(NC(=O)c2ccc(S(=O)(=O)N3CCc4ccccc4C3)cc2)o1 returned CBX7 AlphaScr 0.631.
`O=C1c2ccccc2C(Nc2cccnc2)N1c1cccnc1` (stereo not given) gave CBX7 AlphaScr 0.0687*.
For COc1ccc(-c2noc(COc3ccc(Cl)cc3Cl)n2)cc1 the results were CBX7 AlphaScr 1.16.
O=C(CSc1n[nH]c(-c2ccncc2)n1)c1ccc(Br)cc1 was read as CBX7 AlphaScr 0.232*.
`CCCCN(CC)S(=O)(=O)c1ccc(C(=O)Nc2nnc(C3CC3)o2)cc1` gave CBX7 AlphaScr 0.0365*.
For CC1CCN(C(=O)Cn2ccc3ccccc3c2=O)CC1 the results were CBX7 AlphaScr 1.04.
CCc1ccc(OCc2nc(-c3ccccn3)no2)cc1 was read as CBX7 AlphaScr 0.975.
Screening COCc1nnc(NC(=O)c2ccc(S(=O)(=O)N(C)Cc3ccccc3)cc2)o1 returned CBX7 AlphaScr 0.885.
For COc1ccc(Cc2noc(-c3cc(-c4ccncc4)nc4ccccc34)n2)cc1 the results were CBX7 AlphaScr 0.486*.
For COc1cccc(C(=O)NC(C)C(c2cccs2)N2CCN(c3ccc(F)cc3)CC2)c1OC (stereo not given) the results were CBX7 AlphaScr 0.854.
`Cc1c(Cl)cccc1NC(=O)C1(S(=O)(=O)c2ccc(Cl)cc2)CC1` gave CBX7 AlphaScr 1.09.
CS(=O)(=O)CC[C@@H](C(=O)Nc1cccc(F)c1)N1Cc2ccccc2C1=O was read as CBX7 AlphaScr 1.09.
Screening CCOCCCNC(=O)c1cc(Sc2ccc(C)cc2)nc2ccccc12 returned CBX7 AlphaScr 1.06.
`CSCC[C@@H](C(=O)Nc1ccc(C)c(F)c1)N1Cc2ccccc2C1=O` gave CBX7 AlphaScr 0.531.
`CCc1nnc(NC(=O)c2ccc(S(=O)(=O)N(C)c3ccccc3)cc2)o1` gave CBX7 AlphaScr 0.677.
For Cc1cc2c(o1)-c1c(oc3ccc(Cl)cc13)CCC2(C)c1ccccc1 (stereo not given) the results were CBX7 AlphaScr 0.981.
`COc1ccccc1CNC(=O)c1cc(Sc2cccc(SC)c2)nc2ccccc12` gave CBX7 AlphaScr 1.1.
For Cc1cc(C)cc(NC(=O)C2CCN(c3nnc(-n4cccc4)s3)CC2)c1 the results were CBX7 AlphaScr 1.01.
`O=C(NCCCn1ccnc1)c1ccc(C#CC2(O)CCCCC2)cc1` gave CBX7 AlphaScr 0.967.
Screening O=C1CN(C(=O)COc2ccccc2)C(c2ccccc2)c2cc(Cl)ccc2N1 (stereo not given) returned CBX7 AlphaScr 0.762.
For O=C(Nc1ccc(-c2nnc(-c3ccccc3)o2)cc1)C(c1ccccc1)c1ccccc1 the results were CBX7 AlphaScr 0.982.
For CC(C)N(Cc1nc(-c2ccc(Cl)cc2)no1)C(=O)c1ccc2c(c1)OCO2 the results were CBX7 AlphaScr 0.957.
`Cc1cc(C)n(Cc2ccc(F)cc2)c(=O)c1C#N` gave CBX7 AlphaScr 1.13.
`CCCc1cc(-c2[nH]ncc2-c2ccc3c(c2)OCCO3)c(O)cc1OC` gave CBX7 AlphaScr 0.292*.
Screening O=C(NCCc1ccc(Cl)cc1)c1cc(-c2ccccc2)nc2ccccc12 returned CBX7 AlphaScr 1.13.
Cc1ccc(CNC(=O)CCc2nc3ccccc3n(Cc3ccccc3Cl)c2=O)cc1 was read as CBX7 AlphaScr 0.95.
For COc1ccc(-c2nc(-c3ccccc3)c(-c3cccs3)[nH]2)cc1 the results were CBX7 AlphaScr 0.816.
Screening Cc1ccc(NC(=O)[C@H](Cc2ccccc2)N2Cc3ccccc3C2=O)cc1F returned CBX7 AlphaScr 0.678.
Screening COCCN(CCOC)S(=O)(=O)c1ccc(C(=O)Nc2nc(-c3ccncc3)cs2)cc1 returned CBX7 AlphaScr 1.03.
`CCCN1CCCc2cc(CN(CCCN3CCOCC3)C(=O)Nc3ccc(OCC)cc3)ccc21` gave CBX7 AlphaScr 0.719.
CCOc1ccc(-c2nc(C#N)c(NC3CC3)o2)cc1 was read as CBX7 AlphaScr 0.966.
Screening CC(=O)N1CCC(N(C(=O)Nc2ccc(C)c(C)c2)C2CCCCCC2)CC1 returned CBX7 AlphaScr 1.11.
Cc1ccc(C(C)C)c(OCCNC(=O)CCC2CCCC2)c1 was read as CBX7 AlphaScr 1.05.
`c1ccc(CSc2nnc3c(n2)[nH]c2ccccc23)cc1` gave CBX7 AlphaScr 1.1.
For COCc1nnc(NC(=O)c2ccc(S(=O)(=O)N(C)C)cc2)o1 the results were CBX7 AlphaScr 0.559.
